Results as given in PubChem BioAssay (NCATS).
Records with an inconclusive call do not appear. Entries that show only a call come without a potency. Active and inactive are the calls of the source. Calls follow the shape of the dose curve; as a rule, active = well fitted inhibition curve with a large enough effect; inconclusive = small, poorly fitted or top-dose-only effect; inactive = flat fitted curve, though single readings scatter.

Biological target: Calcium and integrin-binding protein 1 (Homo sapiens) (UniProt Q99828)
Experiment: Primary qHTS for Identification of Calcium Integrin Binding Protein 1 (CIB1) Competitor (AID 1508620); also: top concentration of the series differs between compounds
Procedure, shortened: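 Fluorescence polarization competition: GST-tagged CIB1 (1 uM final) preincubated with compound 15 min at room temperature, then FITC-labelled alphaIIb peptide (100 nM final) added. After 15 min at room temperature, polarization read at Ex 480/Em 540.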

Sequence of Calcium and integrin-binding protein 1 (Homo sapiens) (Q99828 whole entry, looked up): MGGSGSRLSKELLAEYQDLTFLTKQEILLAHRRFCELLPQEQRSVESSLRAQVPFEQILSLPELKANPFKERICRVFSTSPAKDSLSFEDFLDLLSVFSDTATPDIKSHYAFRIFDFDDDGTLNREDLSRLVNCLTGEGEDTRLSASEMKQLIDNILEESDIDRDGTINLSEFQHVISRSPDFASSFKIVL

| SMILES | Potency |
| --- | --- |
| O=C(c1cccs1)c1nonc1C(=O)c1cccs1 | inactive |
| N#Cc1c(-c2cccc(Cl)c2)no[n+]1[O-] | inactive |
| O=C(O)c1cccc2c1C(=O)N(c1ccccc1)C2 | inactive |
| O=C(O)c1ccc(-c2ccc3ncnc(NCC4CCCO4)c3c2)o1 (stereo not given) | inactive |
| O=C(CNC(=O)c1ccccc1)N[C@@H](C(=O)Nc1cc(C(F)(F)F)ccc1Cl)c1ccccc1 | inactive |
| Cn1nnnc1Sc1ncnc2scc(-c3ccccc3F)c12 | inactive |
| CN(C)C(=O)C1CCN(c2nc(-c3ccc(Br)cc3)cs2)CC1 | inactive |
| Cc1cc(NS(=O)(=O)c2cc3c(cc2F)NC(=O)CC3)ccc1Cl | inactive |
| Cc1cc2c(s1)c1cnn(Cc3c(F)cc(F)cc3F)c(=O)c1n2C | inactive |
| COc1ccc(C2Nc3ccccc3C(=O)N2Cc2ccccc2)cc1COc1cccc(C(F)(F)F)c1 (stereo not given) | inactive |
| Cc1cc(C)nc(NC(=S)N2CCN(Cc3cccc4ccccc34)CC2)c1 | inactive |
| O=C1c2ccccc2NC(c2ccc(-c3ccc(Br)cc3)o2)N1O (stereo not given) | inactive |
| CN(C)c1cccc(NS(=O)(=O)c2ccc(NC(=O)Cc3ccc(Cl)c(Cl)c3)cc2)c1 | inactive |
| CCOC(=O)C1CCN(C(=O)C2(NC(=O)Nc3ccccc3Cl)CCCCC2)CC1 | inactive |
| NC(=O)C1CCN(c2nc(-c3ccccc3-c3ccccc3)cs2)CC1 | inactive |
| Cc1ccc(NS(=O)(=O)c2cc3c(cc2F)NC(=O)CC3)cc1C | inactive |
| Oc1ccc(CNc2ccccc2Cl)c2cccnc12 | inactive |
| Cn1nnnc1Sc1ncnc2scc(-c3ccccc3Cl)c12 | inactive |
| COc1ccc(N2Cc3cccc(C(=O)O)c3C2=O)c(OC)c1 | inactive |
| Cc1cc(NS(=O)(=O)c2ccc(NC(=O)Cc3ccc(Cl)cc3Cl)cc2)no1 | inactive |
| Brc1sc2c(c1-c1nc3ccccc3s1)CCNC2 | inactive |
| O=C1c2ccccc2C(=O)N1c1cccc2cccnc12 | inactive |
| O=C1COc2cc([S+](=O)([O-])Nc3ccc(Cl)c(Cl)c3)c(Cl)cc2N1 | inactive |
| Cc1cc(NS(=O)(=O)c2ccc(NC(=O)Cc3ccc(C)c(F)c3)cc2)no1 | inactive |

| SMILES | Potency |
| --- | --- |
| Cc1cnc(-c2ccccc2C(F)F)nc1NCc1ccc(-n2ccnn2)cc1 | inactive |
| COc1ccc(C2Nc3ccccc3C(=O)N2Cc2ccccc2)cc1COc1ccc(NC(=O)c2ccccc2)cc1 (stereo not given) | inactive |
| CC(C)(C)N=Cc1c(-c2ccccc2)no[n+]1[O-] | inactive |
| COc1ccc(-c2nnc3n2N=C(c2ccc(OC)c(OC)c2)CS3)c(OC)c1 | inactive |
| CC(C)c1ccccc1-c1nc(NCc2ccc(-c3cccnc3)cc2)c2[nH]cnc2n1 | inactive |
| COc1ccc2nc(-c3cccc(F)c3)sc2c1 | inactive |
| O=C(NCc1ccccc1)Nc1ncnc2c1C(c1ccccc1)c1c(ccc3ccccc13)O2 (stereo not given) | inactive |
| O=C(Nc1cncnc1)c1cccs1 | inactive |
| O=C(Nc1cc(C(F)(F)F)ccc1Cl)[C@H](O)CCc1ccccc1 | inactive |
| C[n+]1cc(C(O)(c2ccccc2)c2ccccc2)n2ccccc21 | inactive |
| O=C(Nc1ccc(N2CCOCC2)c(C(F)(F)F)c1)Nc1nnc(-c2ccncc2)s1 | inactive |
| COc1ccc(CNc2ccc(N3CCN(C(C)=O)CC3)cc2)cc1OC | inactive |
| CCOC(=O)C1CCN(C(=O)C(C)(C)NC(=O)Nc2ccc3c(c2)CCC3)CC1 | inactive |
| COc1ccccc1-c1ccc(=O)n(CC(=O)NCCc2ccccc2)n1 | inactive |
| COc1cccc(CNc2ncnc3ccc(-c4c(C)noc4C)cc23)c1 | inactive |
| COc1ccc(C2Nc3ccccc3C(=O)N2Cc2ccco2)cc1COc1ccc(N)cc1 (stereo not given) | inactive |
| Cc1cc(C)nc(NC(=S)N2CCN(c3cc(Cl)c(Cl)c(Cl)c3)CC2)c1 | inactive |
| CC1=C(C(=O)Nc2ccc(C)cc2)C(c2ccccc2Br)N=C(Nc2nc3ccccc3o2)N1 (stereo not given) | inactive |
| CC(C)(C)c1ccc(C[C@H](C(=O)O)N2C(=O)c3ccc(C(=O)O)cc3C2=O)cc1 | inactive |
| C=CCNc1oc(-c2cccc(F)c2)nc1C#N | inactive |
| COc1ccc(C2N=C(Nc3nc4ccccc4o3)NC3=C2C(=O)CCC3)cc1 (stereo not given) | inactive |
| O=S(=O)(NCCCCNS(=O)(=O)c1c(F)cccc1F)c1ccc2c(c1)OCCO2 | inactive |
| O=C(O)c1ccc2c(c1)C(=O)N([C@H](Cc1ccc3ccccc3c1)C(=O)O)C2=O | inactive |
| COc1cccc(Cn2ncc3c4sc(B(O)O)cc4n(C)c3c2=O)c1 | inactive |

| SMILES | Potency |
| --- | --- |
| CC(C)(C)OC(=O)CC(=O)NNC(=O)c1cc2ccccc2[nH]1 | inactive |
| O=C(NCCCCc1ccccc1)C1CCN(c2nc(-c3ccc(Br)cc3)cs2)CC1 | inactive |
| Cc1cccc(-n2cnc3cc(C(=O)N4CCC(C#N)CC4)ccc32)c1 | inactive |
| Cc1cccc(CNc2ncnc3ccc(-c4cccc(Cl)c4)cc23)c1 | inactive |
| Cc1ccc(OCCn2c(CCNC(=O)Cc3cccc(F)c3)nc3ccccc32)cc1 | inactive |
| O=C1CCCC2=C1C(c1[nH]ncc1Cl)N=C(Nc1nc3ccc(Cl)cc3o1)N2 (stereo not given) | inactive |
| O=C(CNC(=O)c1ccccc1Cl)OC(C(=O)Nc1cc(C(F)(F)F)ccc1Cl)c1ccccc1 (stereo not given) | inactive |
| CC(C)(C)c1ccc(CSc2nc3ncc(Br)cc3[nH]2)cc1 | inactive |
| N#Cc1c(-c2ccc(Br)cc2)no[n+]1[O-] | inactive |
| COc1ccc(Nc2nn3c(=O)c4ccccc4nc3s2)cc1 | inactive |
| COc1ccccc1-c1ncc(C)c(NCc2ccc(-c3cccnc3)cc2)n1 | inactive |
| N=c1c2c(ncn1CCN1CCOCC1)Oc1ccc3ccccc3c1C2c1ccccc1 (stereo not given) | inactive |
| O=C(Cc1nnc(-c2ccncc2)s1)Nc1ccc(F)c(C(F)(F)F)c1 | inactive |
| O=S(=O)(Nc1cccc2cccnc12)c1ccc(Br)cc1 | inactive |
| O=C(CCc1ccccc1Br)NCCc1nc2ccccc2[nH]1 | inactive |
| O=c1c2ccccc2nc2sc(Nc3cccc(Br)c3)nn12 | inactive |
| CCOC(=O)c1ccc(-c2ccc3ncnc(NCCc4cnc[nH]4)c3c2)o1 | inactive |
| O=C(NCCc1nc2ccccc2n1CCOc1ccccc1[N+](=O)[O-])C1CCCCC1 | inactive |
| N#Cc1ccc(-c2ccc(=O)n(CC(=O)NCCc3ccccc3)n2)cc1 | inactive |
| CC(=O)c1ccc(N2CCN(S(=O)(=O)c3ccc4c(c3)CC(C)N4C(C)=O)CC2)cc1 (stereo not given) | inactive |
| O=C(O)c1ccc(O)c2ncc(-c3ccc(N4CCOCC4)cc3)cc12 | inactive |
| COc1cc(O)c(C(CC(=O)N2CCC(Cc3ccccc3)CC2)c2ccc3c(c2)OCO3)c(OC)c1 (stereo not given) | inactive |
| Cc1cc(C)n2ncc(C(=O)NCc3ccccc3)c2n1 | inactive |
| CC(C)(C)OC(=O)NCc1nnc(-c2cc3ccccc3[nH]2)s1 | inactive |

| SMILES | Potency |
| --- | --- |
| Cc1cccc(CNc2ccnc(-c3ccc(F)cc3F)n2)c1 | inactive |
| Cc1cn([C@H]2C[C@H](N[S+](=O)([O-])c3ccc4c(c3)OCCO4)[C@@H](CO)O2)c(=O)[nH]c1=O | inactive |
| CCn1cnc2c(Nc3cccc(Cl)c3)nc(C#N)nc21 | inactive |
| Cc1cccc(-n2cnc3cc(C(=O)N4CCCC(C(C)C)C4)ccc32)c1 (stereo not given) | inactive |
| CC(C)(C)OC(=O)NCCOCCOCCOCCn1ncc2c1CCCC2NC(=O)c1ccccn1 (stereo not given) | inactive |
| COc1cccc(CNc2ccc(S(=O)(=O)Nc3ccc(-c4ccccc4)cc3)cc2)c1O | inactive |
| O=C1CCCC2=C1C(c1[nH]ncc1Cl)NC(=NCc1ncc[nH]1)N2 (stereo not given) | inactive |
| COc1ccc(C2Nc3ccccc3C(=O)N2CCCN(C)C)cc1COc1ccc(NC(C)=O)cc1 (stereo not given) | inactive |
| COc1cccc(C2C(C#N)=C(NC(=O)CCc3ccccc3)Oc3ccc4ccccc4c32)c1 (stereo not given) | inactive |
| O=C1N/C(=C\c2ccco2)C(=O)N1Cc1ccccc1 | inactive |
| COc1ccc(C2c3c(nc(C)[nH]c3=O)Oc3ccc4ccccc4c32)cc1OC (stereo not given) | inactive |
| COc1ccc(C2Nc3ccccc3C(=O)N2Cc2ccccc2OC)cc1COc1ccc(NC(C)=O)cc1 (stereo not given) | inactive |
| COc1ccc(CN(Cc2ccccc2)S(=O)(=O)c2ccccc2)cc1COc1ccc(NC(C)=O)cc1 | inactive |
| O=C1c2ccccc2C(=O)N1c1cccc2cnccc12 | inactive |
| Cc1cc2c(s1)c1cnn(Cc3ccc(F)cc3F)c(=O)c1n2C | inactive |
| Cc1cc(C)nc(NC(=S)N2CCN(c3ccccn3)CC2)c1 | inactive |
| O=C1CCc2cc(S(=O)(=O)Nc3ccccc3F)ccc2N1 | inactive |
| CN(C)C(=O)c1cccc(-c2csc(N3CCC(C(N)=O)CC3)n2)c1 | inactive |
| CC(=O)Nc1cccc(OCc2cccc(C3Nc4ccccc4C(=O)N3Cc3ccco3)c2)c1 (stereo not given) | inactive |
| O=[S+]([O-])(c1ccc2nsnc2c1)N1CCN([S+](=O)([O-])c2c(F)cccc2F)CC1 | inactive |
| Nc1cccc(-c2ccc(NC(=O)c3cccs3)cn2)c1 | inactive |
| COc1ccccc1C(=O)NCCc1nc2ccccc2n1CCOc1ccc(C)cc1 | inactive |
| CN(CC1CCCO1)c1ncnc2ccc(-c3ccc4c(c3)OCO4)cc12 (stereo not given) | inactive |
| COc1ccc(C2c3c(nc(CCCc4ccccc4)[nH]c3=O)Oc3ccc4ccccc4c32)cc1OC (stereo not given) | inactive |

| SMILES | Potency |
| --- | --- |
| Cc1ccc2nc3sc(C(=O)NC4CCC(O)CC4)cc3cc2c1 (stereo not given) | inactive |
| COc1ccc(C2Nc3ccccc3C(=O)N2Cc2ccccc2OC)cc1COc1c(C)cc(NC(C)=O)cc1C (stereo not given) | inactive |
| CCOc1ccc(CCNC(=O)c2ccc(C3(C(F)(F)F)N=N3)cc2)cc1OCC | inactive |
| FC(F)(F)c1ccccc1-c1nc(NCC#Cc2cccnc2)c2ccccc2n1 | inactive |
| O=C(NCCc1nc2ccccc2n1CCOc1ccc(C(F)(F)F)cc1)C1CCCCC1 | inactive |
| N#Cc1nc(NCC(F)F)nc(Nc2cc(F)cc(F)c2)n1 | inactive |
| Cc1ccc(OCCn2c(CCNC(=O)c3ccccc3C(F)(F)F)nc3ccccc32)cc1 | inactive |
| CCn1cnc2c(Nc3ccc(CCC(=O)N=C(N)N)cc3)nc(C#N)nc21 | inactive |
| O=S(=O)(c1cccc(F)c1)N1CCN(S(=O)(=O)c2ccc3c(c2)OCCO3)CC1 | inactive |
| O=C(Nc1ccc2ccccc2c1)Nc1nnc(-c2ccccc2F)s1 | inactive |
| COc1ccc([S+](=O)([O-])N2CCN([S+](=O)([O-])c3ccc4c(c3)OCCO4)CC2)c(OC)c1 | inactive |
| c1ccc(CNc2ccc(N3CCOCC3)cc2)cc1 | inactive |
| Cc1ccc(OCCn2c(CCNC(=O)NC3CCCCC3)nc3ccccc32)cc1 | inactive |
| Cc1nnc(-c2cnn(C)c2N)n1CCCc1ccccc1 | inactive |
| Cn1nnnc1Sc1ncnc2scc(-c3ccc(C(=O)OC(C)(C)C)cc3)c12 | inactive |
| Cc1c(C(=O)OCC2CCCCO2)[nH]c2c1C(=O)CC(c1ccco1)C2 (stereo not given) | inactive |
| O=C(Nc1ccc2sccc2c1)Nc1nnc(-c2cccnc2)s1 | inactive |
| O=C(Nc1ccccc1)C1CCN(c2nc(-c3ccc(Br)cc3)cs2)CC1 | inactive |
| O=S(=O)(c1ccc2c(c1)OCCO2)N1CCN(S(=O)(=O)c2ccc3c(c2)OCCO3)CC1 | inactive |
| Cc1ccc2nc3sc(C(=O)NCCCN(C)C)cc3cc2c1 | inactive |
| Cc1ccccc1NS(=O)(=O)c1ccc2c(c1)CCC(=O)N2 | inactive |
| COc1cc(NS(=O)(=O)c2ccc3ccccc3c2)c2ncccc2c1 | inactive |
| O=C(OCC#CCSc1nnc(-c2cccc3ccccc23)o1)c1sccc1Cl | inactive |
| O=C(Cc1ccc(Cl)c(Cl)c1)Nc1ccc([S+](=O)([O-])Nc2ccc([N+](=O)[O-])cc2)cc1 | inactive |
